# From PubChem BioAssay (EPA / NIEHS)
# “And” between values parts separate entries of the source, which are not always exact repeats. Equal values may be shown once. The source made the active and inactive calls. The calls were made as follows: active = hit-call score of the fitted dose curve at least 0.9, where 1 is the maximum; inactive = score below 0.9.
# Read-out: Signal transducer and activator of transcription 3 (Homo sapiens) (UniProt P40763)
# Experiment: LTEA_HepaRG_STAT3: Life Technologies and Expression Analysis (LTEA) Assay for Signal transducer and activator of transcription (STAT3) using HepaRG (AID 2283529)
# Conditions: mRNA level, 48 h; actives raise or lower the signal
# Experimental: LTEA_HepaRG is a cell based, multiplexed-readout assay that uses HepaRG, a human liver cell line, with measurements taken at 48 hours after chemical dosing on a 96-well plate.LTEA_HepaRG_STAT3 is one of 102 assay component(s) measured in the LTEA HepaRG cell culture assay. It is a marker of Cell proliferation, survival, death.Data from the assay component LTEA_HepaRG_STAT3 was analyzed into 1 endpoint. This assay endpoint, LTEA_HepaRG_STAT3, was analyzed with bidirectional fitting relative to DMSO as the negative control and baseline of activity. Using a type of inducible reporter, measures of mRNA induction for gain or loss-of-signal activity can be used to understand regulation of transcription factor activity. To generalize the intended target to other relatable targets, this assay endpoint is annotated to the dna binding intended target family, where the subfamily is stat protein.
# A total of 1060 chemcials from the ToxCast library were tested in eight-point concentration-response experiments. Cell culture and cytotoxicity assays were conducted at Thermo Fisher Scientific's Custom Services facility (Madison, WI). A single lot of human HepaRG cells (Thermo Fisher Scientific, Frederick, MD) was used for the cell culture experiments. 96-well format collagen type I coated plates of human HepaRG cells were prepared using established methods. Briefly, cryopreserved HepaRG cells were thawed, plated at a density of approximately 100,000 cells/well in HepaRG Thaw, Plate, and General Purpose media (HPRG770, Thermo Fisher Scientific), and incubated for 48 hours. 0.5% DMSO was selected as vehicle control to balance the requisite need of DMSO in HepaRG cultures to maintain differentiation (for example, baseline metabolism, proportions of hepatocytes vs. cholangiocytes), while enabling further hepatic receptor pathway activation (for example, PXR and CAR) in response to chemical exposure. 48 hours after plating, the culture medium was replaced with HepaRG Serum-Free Incudtion Media. Cells were exposed to each test chemical in duplicate and maintained in CO2 incubators for another 48 hours. Chemical plates were thawed to room temperature and 200x concentrations of treatment groups were prepared. 8-point conentration-reponse curves were made with the highest exposure at 100 uM, followed by half-log dilutions, all in 0.5% DMSO. Each test plate contained variouse controls, induction positive controls (1mM phenobarbital), cytotoxicity positive controls ([…] aflatoxin B1), vehicle controls (0.5% DMSO), and total lysis controls (0.5% DMSO). Cell morphology images were taken using an Essen IncuCyte FLR automated microscope, with six 96-well plates imaged in about 24 minutes. Images were captured and exported and JPEG files. Spent culture media was transfered to black-well plates for the LDH assay, and remaining media was sorted at -80 C for later use. Cells were treated with RLT buffer and frozen until shipped for gene expression analysis. Total RNA was isolated from the cell suspension in 75 uL of Buffer RLT (Qiagen, Germantown, MD 20874) by Quintiles/Expression Analysis (Durham, NC) using a custom isolation procedure. Total RNA from each plate well was transferred to a preamplification plate. Fluidigm's 96.96 Dynamic ArrayTM (Fluidigm, Amsterdam, the Netherlands) technology was used for gene expression analyses by quantitative reverse transcription polymerase chain reaction (qRT-PCR, performed by Quintiles/Expression Analysis, Durham, NC)89. Standard TaqManTM Assays (Applied Biosystems/ThermoFisher Scientific, Foster City, CA) were used to assess the expression of 93 genes selected based on their selectivity and sensitivity to important hepatic receptors known to be modulated by environmental chemicals; importance in human hepatocyte functionality; and hepatotoxicity. […]
# Chain of Signal transducer and activator of transcription 3 (Homo sapiens) (P40763 whole entry, looked up): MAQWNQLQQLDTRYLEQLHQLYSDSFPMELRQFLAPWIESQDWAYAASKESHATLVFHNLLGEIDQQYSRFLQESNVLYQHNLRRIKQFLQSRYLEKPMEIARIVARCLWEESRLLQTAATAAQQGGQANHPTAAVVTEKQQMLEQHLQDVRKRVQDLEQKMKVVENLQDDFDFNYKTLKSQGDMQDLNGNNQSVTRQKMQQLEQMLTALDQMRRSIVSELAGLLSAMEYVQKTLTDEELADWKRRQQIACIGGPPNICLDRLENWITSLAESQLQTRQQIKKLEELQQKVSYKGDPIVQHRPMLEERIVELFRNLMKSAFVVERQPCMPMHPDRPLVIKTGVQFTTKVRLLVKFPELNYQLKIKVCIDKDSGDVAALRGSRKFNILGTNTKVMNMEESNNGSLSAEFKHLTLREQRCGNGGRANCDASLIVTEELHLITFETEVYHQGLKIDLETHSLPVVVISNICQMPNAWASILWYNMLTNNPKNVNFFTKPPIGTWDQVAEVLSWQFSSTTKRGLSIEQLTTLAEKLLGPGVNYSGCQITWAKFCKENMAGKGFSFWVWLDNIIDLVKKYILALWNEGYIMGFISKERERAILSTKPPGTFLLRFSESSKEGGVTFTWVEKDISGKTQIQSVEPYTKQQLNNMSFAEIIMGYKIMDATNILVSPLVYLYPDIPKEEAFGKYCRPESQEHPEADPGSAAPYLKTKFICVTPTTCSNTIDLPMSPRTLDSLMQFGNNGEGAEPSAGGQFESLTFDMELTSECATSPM
SMILES,outcome,AC50
CCCC1COC(Cn2cncn2)(c2ccc(Cl)cc2Cl)O1 (stereo not given),inactive,–
COC(=O)N(OC)c1ccccc1COc1ccn(-c2ccc(Cl)cc2)n1,inactive,–
CCOc1cc(Oc2ccc(C(F)(F)F)cc2Cl)ccc1[N+](=O)[O-],inactive,–
O=C(O)COc1nc(Cl)c(Cl)cc1Cl,inactive,–
CCON=C(CC)C1=C(O)CC(c2c(C)cc(C)cc2C)CC1=O (stereo not given),inactive,–
CCCCNC(=O)n1c(NC(=O)OC)nc2ccccc21,inactive,–
COC(=O)c1ccccc1C(=O)OC,inactive,–
CCOC(=O)CC(SP(=S)(OC)OC)C(=O)OCC (stereo not given),inactive,–
COC(=O)C(C)Oc1ccc(Oc2ccc(Cl)cc2Cl)cc1 (stereo not given),inactive,–
C=CC1(C)OC(=O)N(c2cc(Cl)cc(Cl)c2)C1=O (stereo not given),inactive,–
C#CCOS(=O)OC1CCCCC1Oc1ccc(C(C)(C)C)cc1 (stereo not given),–,36.3 µM (active)
CC(Oc1ccc(Cl)cc1Cl)C(=O)O (stereo not given),inactive,–
CCCCC(CC)COC(=O)c1ccccc1C(=O)OCC(CC)CCCC (stereo not given),inactive,–
CC(C)(C)c1ccc(CSc2cnn(C(C)(C)C)c(=O)c2Cl)cc1,inactive,–
N#CC(CCc1ccc(Cl)cc1)(Cn1cncn1)c1ccccc1 (stereo not given),inactive,–
Oc1ccccc1-c1ccccc1,inactive,–
COP(=S)(OC)Oc1nc(Cl)c(Cl)cc1Cl,inactive,–
CS/C(C)=N/OC(=O)N(C)SN(C)C(=O)O/N=C(\C)SC,inactive,–
Cc1c(F)c(F)c(COC(=O)C2C(/C=C(\Cl)C(F)(F)F)C2(C)C)c(F)c1F (stereo not given),inactive,–
CO/C=C(/C(=O)OC)c1ccccc1Oc1cc(Oc2ccccc2C#N)ncn1,inactive,–

SMILES,outcome,AC50
CON(C)C(=O)Nc1ccc(Cl)c(Cl)c1,inactive,–
CN(C)C(=S)SSC(=S)N(C)C,inactive,–
CCOC(=O)C(Cl)Cc1cc(-n2nc(C)n(C(F)F)c2=O)c(F)cc1Cl (stereo not given),inactive,–
C=CCC1=C(C)C(OC(=O)C2C(C=C(C)C)C2(C)C)CC1=O (stereo not given),inactive,–
CC(C)C1(C)N=C(c2nc3ccccc3cc2C(=O)O)NC1=O (stereo not given),inactive,–
CC1=C(C(=O)Nc2ccccc2)SCCO1,inactive,–
N#Cc1nn(-c2c(Cl)cc(C(F)(F)F)cc2Cl)c(N)c1S(=O)C(F)(F)F (stereo not given),inactive,–
Cc1ccc(-c2c(Cl)nc(C#N)n2S(=O)(=O)N(C)C)cc1,–,18.4 µM (active)
Cc1cc(Cl)ccc1OCC(=O)O,inactive,–
O=C(O)c1nc(Cl)ccc1Cl,inactive,–
COc1cnc(OC)n2nc(NS(=O)(=O)c3c(OCC(F)F)cccc3C(F)(F)F)nc12,inactive,–
CCCCOC(=O)c1ccccc1C(=O)OCCCC,inactive,–
CNC(=S)S,inactive,–
COc1ccc(C(c2ccc(OC)cc2)C(Cl)(Cl)Cl)cc1,inactive,–
OC(c1ccc(Cl)cc1)(c1cncnc1)c1ccccc1Cl (stereo not given),inactive,–
CCCN(CCC)c1c([N+](=O)[O-])cc(S(N)(=O)=O)cc1[N+](=O)[O-],–,94 µM (active) and 50 µM (active) and 77 µM (active)
CC(C)Oc1cc(-n2nc(C(C)(C)C)oc2=O)c(Cl)cc1Cl,inactive,–
CCc1nn(C)c(C(=O)NCc2ccc(C(C)(C)C)cc2)c1Cl,inactive,–
CCOP(=S)(OCC)SCn1c(=O)oc2cc(Cl)ccc21,inactive,–
COc1nc(NC(C)C)nc(NC(C)C)n1,inactive,–
